The text below walks through data of publication PMC7862700, “An all-to-all approach to the identification of sequence-specific readers for epigenetic DNA modifications on cytosine”.

Holding throughout (assay): DAPPL (digital affinity profiling via proximity ligation, sequencing); 10 mM Tris-HCl pH 7.5, 50 mM NaCl, 1 mM DTT, 4% glycerol, room temperature, 30 min; GST-TFs on glutathione beads, 16-mer random dsDNA library, 0.1% formaldehyde crosslink after washing; high values mean tight binding
One experiment addresses T1, FLI1 (Homo sapiens, UniProt Q01543 1-452).
T1 sequence: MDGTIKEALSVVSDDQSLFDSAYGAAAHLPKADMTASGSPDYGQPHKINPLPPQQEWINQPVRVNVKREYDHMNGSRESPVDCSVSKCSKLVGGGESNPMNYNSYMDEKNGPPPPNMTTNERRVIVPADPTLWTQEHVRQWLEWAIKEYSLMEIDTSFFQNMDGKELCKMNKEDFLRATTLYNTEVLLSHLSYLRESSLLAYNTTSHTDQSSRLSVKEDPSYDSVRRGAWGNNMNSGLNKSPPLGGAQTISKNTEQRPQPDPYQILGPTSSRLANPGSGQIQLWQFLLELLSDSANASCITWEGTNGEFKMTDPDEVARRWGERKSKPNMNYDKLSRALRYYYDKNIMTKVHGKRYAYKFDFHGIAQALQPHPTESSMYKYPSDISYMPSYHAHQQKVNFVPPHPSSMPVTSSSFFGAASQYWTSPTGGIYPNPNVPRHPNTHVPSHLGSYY
Particulars: protein: recombinant; tags: N-terminal GST; dsDNA, one strand shown. An outline of the steps:
(§1)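 A tag-only sample was pooled with DNA-barcoded human transcription factors that had been expressed in yeast as GST fusions and captured on glutathione beads. The pools were incubated for 30 min at room temperature with 200 nmole of a random double-stranded 16-mer DNA library in Tris/NaCl/DTT/glycerol buffer, then washed, crosslinked with 0.1% formaldehyde, proximity-ligated (BsaI/T4 ligase, 1 h, 37 °C), PCR-amplified and sequenced on an Illumina NextSeq500. Binding signal is each hexamer's read frequency for a factor divided by its frequency for the tag-only sample.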

The next experiment concerns the target T2, ELK1 (Homo sapiens, UniProt P19419 1-428).
T2 sequence: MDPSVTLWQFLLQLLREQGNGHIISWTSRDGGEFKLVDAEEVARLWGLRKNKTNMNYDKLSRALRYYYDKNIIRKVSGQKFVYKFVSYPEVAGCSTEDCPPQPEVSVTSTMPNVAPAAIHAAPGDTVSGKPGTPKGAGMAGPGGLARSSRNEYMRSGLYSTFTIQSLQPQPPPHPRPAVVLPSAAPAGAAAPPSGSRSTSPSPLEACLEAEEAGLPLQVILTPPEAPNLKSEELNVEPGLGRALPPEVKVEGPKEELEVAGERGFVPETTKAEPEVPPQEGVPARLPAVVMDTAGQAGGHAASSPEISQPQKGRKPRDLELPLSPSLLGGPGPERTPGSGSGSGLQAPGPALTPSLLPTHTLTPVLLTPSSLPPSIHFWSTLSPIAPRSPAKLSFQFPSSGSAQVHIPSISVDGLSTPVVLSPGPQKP
The following applies: protein: recombinant; tags: N-terminal GST; dsDNA, one strand shown. In short, it runs like this:
as §1

Another experiment has as its target T3, GABPA (Homo sapiens, UniProt Q06546 1-454).
T3 sequence: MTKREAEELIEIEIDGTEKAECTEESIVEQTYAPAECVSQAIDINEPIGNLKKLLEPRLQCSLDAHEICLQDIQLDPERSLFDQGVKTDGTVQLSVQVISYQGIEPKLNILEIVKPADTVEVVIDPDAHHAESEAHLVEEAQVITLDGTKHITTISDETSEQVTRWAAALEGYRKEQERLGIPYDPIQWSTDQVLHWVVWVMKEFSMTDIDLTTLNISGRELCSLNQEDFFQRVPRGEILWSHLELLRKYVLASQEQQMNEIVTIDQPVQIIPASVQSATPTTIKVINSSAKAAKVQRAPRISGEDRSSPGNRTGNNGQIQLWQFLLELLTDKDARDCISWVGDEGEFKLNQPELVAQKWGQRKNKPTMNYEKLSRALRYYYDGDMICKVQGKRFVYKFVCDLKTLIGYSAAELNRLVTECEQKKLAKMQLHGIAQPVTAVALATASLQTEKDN
Particulars: protein: recombinant; tags: N-terminal GST; dsDNA, one strand shown. An outline of the steps: as §1

The target in the next experiment is T4, ERG (Homo sapiens, UniProt P11308 1-479).
T4 sequence: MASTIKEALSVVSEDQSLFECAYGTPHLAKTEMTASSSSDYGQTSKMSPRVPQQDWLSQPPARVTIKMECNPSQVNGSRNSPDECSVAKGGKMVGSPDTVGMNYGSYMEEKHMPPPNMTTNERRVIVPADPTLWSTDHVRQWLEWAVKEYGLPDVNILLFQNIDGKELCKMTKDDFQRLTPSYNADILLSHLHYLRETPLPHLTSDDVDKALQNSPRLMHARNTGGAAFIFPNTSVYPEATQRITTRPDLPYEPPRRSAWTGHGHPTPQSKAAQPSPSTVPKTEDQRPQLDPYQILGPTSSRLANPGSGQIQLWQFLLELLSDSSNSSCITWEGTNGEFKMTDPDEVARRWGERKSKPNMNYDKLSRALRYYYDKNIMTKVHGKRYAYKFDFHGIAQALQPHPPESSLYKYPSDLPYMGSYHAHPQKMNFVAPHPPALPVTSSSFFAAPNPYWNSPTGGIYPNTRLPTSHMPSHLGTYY
Particulars: protein: recombinant; tags: N-terminal GST; dsDNA, one strand shown. An outline of the steps:
as §1

A further experiment addresses ELF1 (Homo sapiens, UniProt P32519 1-619). Particulars: protein: recombinant; tags: N-terminal GST; dsDNA, one strand shown. In short, it runs like this: as §1
For a further experiment, the target named is T5, EHF (Homo sapiens, UniProt Q9NZC4 1-300).
T5 sequence: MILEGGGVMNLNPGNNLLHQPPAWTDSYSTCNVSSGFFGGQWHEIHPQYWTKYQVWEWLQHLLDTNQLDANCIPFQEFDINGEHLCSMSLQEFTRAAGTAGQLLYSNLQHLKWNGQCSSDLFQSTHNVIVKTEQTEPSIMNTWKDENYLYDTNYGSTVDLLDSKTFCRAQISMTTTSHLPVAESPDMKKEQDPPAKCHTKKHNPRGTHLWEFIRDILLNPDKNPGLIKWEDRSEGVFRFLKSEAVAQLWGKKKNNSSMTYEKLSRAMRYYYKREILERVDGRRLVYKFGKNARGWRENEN
The following applies: protein: recombinant; tags: N-terminal GST; dsDNA, one strand shown. An outline of the steps:
as §1

A further experiment concerns the target SPI1 (Homo sapiens, UniProt P17947 1-270). The following applies: protein: recombinant; tags: N-terminal GST; dsDNA, one strand shown. In short, it runs like this: as §1
Another experiment concerns the target SPIB (Homo sapiens, UniProt Q01892 1-262). Particulars: protein: recombinant; tags: N-terminal GST; dsDNA, one strand shown. An outline of the steps:
as §1

The next experiment addresses T6, ELK3 (Homo sapiens, UniProt P41970 1-407).
T6 sequence: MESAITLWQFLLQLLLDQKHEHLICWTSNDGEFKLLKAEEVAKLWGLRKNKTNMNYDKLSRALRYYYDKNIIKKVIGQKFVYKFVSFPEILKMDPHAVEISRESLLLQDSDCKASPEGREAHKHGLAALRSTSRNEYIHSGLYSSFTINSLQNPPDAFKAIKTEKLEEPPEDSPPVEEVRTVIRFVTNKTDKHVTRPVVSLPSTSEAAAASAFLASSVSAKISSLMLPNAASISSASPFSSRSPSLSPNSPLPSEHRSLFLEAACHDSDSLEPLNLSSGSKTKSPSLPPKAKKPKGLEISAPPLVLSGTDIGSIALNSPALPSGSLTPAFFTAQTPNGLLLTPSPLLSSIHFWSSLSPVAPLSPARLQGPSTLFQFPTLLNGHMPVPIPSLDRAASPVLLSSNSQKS
Particulars: protein: recombinant; tags: N-terminal GST; dsDNA, one strand shown. An outline of the steps:
as §1

Another experiment deals with T7, FEV (Homo sapiens, UniProt Q99581 1-238).
T7 sequence: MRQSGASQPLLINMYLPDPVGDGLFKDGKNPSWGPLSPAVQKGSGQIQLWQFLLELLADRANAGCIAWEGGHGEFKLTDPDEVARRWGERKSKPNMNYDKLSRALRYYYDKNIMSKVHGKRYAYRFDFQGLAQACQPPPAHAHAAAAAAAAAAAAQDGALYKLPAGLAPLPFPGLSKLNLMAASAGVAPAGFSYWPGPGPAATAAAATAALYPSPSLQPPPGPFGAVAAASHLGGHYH
Particulars: protein: recombinant; tags: N-terminal GST; dsDNA, one strand shown. In short, it runs like this: as §1

A further experiment deals with ETV5 (Homo sapiens, UniProt P41161 1-510). The following applies: protein: recombinant; tags: N-terminal GST; dsDNA, one strand shown. An outline of the steps: as §1
The target of another experiment is HSF1 (Homo sapiens, UniProt Q00613 1-529). Particulars: protein: recombinant; tags: N-terminal GST; chain copies: 3; dsDNA, one strand shown. An outline of the steps:
as §1

For another experiment, the target named is T8, SPIC (Homo sapiens, UniProt Q8N5J4 1-248).
T8 sequence: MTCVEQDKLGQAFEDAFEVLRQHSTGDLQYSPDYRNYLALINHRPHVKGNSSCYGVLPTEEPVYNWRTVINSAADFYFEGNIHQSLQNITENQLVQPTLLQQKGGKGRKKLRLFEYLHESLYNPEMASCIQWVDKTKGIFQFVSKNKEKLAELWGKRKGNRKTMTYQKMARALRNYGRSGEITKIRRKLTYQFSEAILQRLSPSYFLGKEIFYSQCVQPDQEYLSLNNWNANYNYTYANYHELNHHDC
Particulars: protein: recombinant; tags: N-terminal GST; dsDNA, one strand shown. An outline of the steps: as §1

The target in another experiment is ELF4 (Homo sapiens, UniProt Q99607 1-663). The following applies: protein: recombinant; tags: N-terminal GST; dsDNA, one strand shown. An outline of the steps:
as §1

For another experiment, the target named is T9, ELK4 (Homo sapiens, UniProt P28324-2 1-405).
T9 sequence: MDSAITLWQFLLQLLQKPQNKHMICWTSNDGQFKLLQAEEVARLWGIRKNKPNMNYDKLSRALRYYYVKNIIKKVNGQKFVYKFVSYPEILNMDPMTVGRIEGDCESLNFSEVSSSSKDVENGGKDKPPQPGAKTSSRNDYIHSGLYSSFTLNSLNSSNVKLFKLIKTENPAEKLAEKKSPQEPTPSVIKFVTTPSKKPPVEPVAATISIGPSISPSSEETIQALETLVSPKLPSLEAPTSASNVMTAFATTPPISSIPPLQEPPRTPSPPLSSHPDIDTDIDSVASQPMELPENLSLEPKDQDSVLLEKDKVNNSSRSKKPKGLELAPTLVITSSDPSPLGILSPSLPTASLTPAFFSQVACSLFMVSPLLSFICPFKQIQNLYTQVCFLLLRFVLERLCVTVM
The following applies: protein: recombinant; tags: N-terminal GST; dsDNA, one strand shown. An outline of the steps:
as §1

In another experiment the target is T10, ETV2 (Homo sapiens, UniProt O00321 1-342).
T10 sequence: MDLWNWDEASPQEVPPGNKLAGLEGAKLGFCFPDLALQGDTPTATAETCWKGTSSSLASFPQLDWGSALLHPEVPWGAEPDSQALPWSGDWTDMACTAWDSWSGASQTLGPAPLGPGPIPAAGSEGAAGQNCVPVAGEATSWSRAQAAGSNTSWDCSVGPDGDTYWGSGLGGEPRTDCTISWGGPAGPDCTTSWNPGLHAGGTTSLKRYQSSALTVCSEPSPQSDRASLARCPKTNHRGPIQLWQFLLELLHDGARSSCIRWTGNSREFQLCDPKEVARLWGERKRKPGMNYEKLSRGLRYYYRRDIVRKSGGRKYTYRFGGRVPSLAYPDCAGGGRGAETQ
The following applies: protein: recombinant; tags: N-terminal GST; dsDNA, one strand shown. An outline of the steps: as §1

The target of a further experiment is T11, ELF3 (Homo sapiens, UniProt P78545 1-371).
T11 sequence: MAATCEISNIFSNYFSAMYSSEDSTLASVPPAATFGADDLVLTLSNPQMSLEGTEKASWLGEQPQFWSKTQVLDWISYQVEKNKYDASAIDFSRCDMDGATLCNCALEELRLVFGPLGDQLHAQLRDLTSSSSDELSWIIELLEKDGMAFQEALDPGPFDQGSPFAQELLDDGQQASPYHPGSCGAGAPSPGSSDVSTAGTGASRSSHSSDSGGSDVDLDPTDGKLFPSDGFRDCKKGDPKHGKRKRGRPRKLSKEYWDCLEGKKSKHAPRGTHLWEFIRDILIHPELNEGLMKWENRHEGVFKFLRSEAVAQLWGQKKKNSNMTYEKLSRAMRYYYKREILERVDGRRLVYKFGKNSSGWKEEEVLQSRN
Particulars: protein: recombinant; tags: N-terminal GST; dsDNA, one strand shown. An outline of the steps:
as §1

The next experiment deals with CRX (Homo sapiens, UniProt O43186 1-299). The following applies: protein: recombinant; tags: N-terminal GST; dsDNA, one strand shown. An outline of the steps:
as §1

A further experiment addresses ETV1 (Homo sapiens, UniProt P50549 1-477). Particulars: protein: recombinant; tags: N-terminal GST; dsDNA, one strand shown. In short, it runs like this: as §1

ELF4, sequence (Q99607 whole entry): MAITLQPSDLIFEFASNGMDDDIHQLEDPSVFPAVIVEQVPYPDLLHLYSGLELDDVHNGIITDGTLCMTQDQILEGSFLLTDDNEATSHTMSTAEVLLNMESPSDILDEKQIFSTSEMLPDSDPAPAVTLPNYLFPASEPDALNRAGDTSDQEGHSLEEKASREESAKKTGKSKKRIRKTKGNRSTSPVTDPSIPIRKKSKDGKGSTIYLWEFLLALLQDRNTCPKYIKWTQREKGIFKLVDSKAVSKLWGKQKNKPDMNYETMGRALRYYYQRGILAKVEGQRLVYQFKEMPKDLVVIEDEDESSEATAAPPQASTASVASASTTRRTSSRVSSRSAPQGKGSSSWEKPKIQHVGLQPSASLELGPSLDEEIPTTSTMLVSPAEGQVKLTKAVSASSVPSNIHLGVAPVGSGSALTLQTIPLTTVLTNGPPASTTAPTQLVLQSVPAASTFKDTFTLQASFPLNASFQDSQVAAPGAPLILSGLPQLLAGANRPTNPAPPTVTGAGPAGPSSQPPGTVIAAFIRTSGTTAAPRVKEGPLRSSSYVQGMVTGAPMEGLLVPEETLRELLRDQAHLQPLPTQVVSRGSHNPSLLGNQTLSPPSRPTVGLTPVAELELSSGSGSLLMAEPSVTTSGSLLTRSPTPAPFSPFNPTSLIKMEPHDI
ETV5, sequence (P41161 whole entry): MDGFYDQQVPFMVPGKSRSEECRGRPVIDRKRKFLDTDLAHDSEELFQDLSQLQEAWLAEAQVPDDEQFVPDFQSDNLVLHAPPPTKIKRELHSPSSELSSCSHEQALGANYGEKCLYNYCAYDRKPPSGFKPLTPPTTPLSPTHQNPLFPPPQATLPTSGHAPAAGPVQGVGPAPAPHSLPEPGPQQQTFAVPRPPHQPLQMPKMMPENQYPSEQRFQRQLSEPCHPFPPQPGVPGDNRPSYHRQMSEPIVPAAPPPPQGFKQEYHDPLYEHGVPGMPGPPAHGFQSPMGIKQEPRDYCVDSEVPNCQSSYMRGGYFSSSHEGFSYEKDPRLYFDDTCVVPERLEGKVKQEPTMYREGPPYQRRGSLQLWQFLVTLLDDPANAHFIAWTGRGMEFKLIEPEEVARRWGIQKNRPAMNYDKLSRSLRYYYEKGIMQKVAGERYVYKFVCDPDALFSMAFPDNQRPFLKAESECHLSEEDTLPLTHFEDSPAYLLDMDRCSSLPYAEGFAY
SPIB, sequence (Q01892 whole entry): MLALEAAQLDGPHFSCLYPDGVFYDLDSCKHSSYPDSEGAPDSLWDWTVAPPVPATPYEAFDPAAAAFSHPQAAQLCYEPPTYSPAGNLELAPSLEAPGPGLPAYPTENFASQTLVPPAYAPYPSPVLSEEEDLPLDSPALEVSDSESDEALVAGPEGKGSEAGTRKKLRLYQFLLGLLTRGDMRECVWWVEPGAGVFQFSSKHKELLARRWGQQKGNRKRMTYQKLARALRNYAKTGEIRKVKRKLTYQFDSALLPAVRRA
ETV1, sequence (P50549 whole entry): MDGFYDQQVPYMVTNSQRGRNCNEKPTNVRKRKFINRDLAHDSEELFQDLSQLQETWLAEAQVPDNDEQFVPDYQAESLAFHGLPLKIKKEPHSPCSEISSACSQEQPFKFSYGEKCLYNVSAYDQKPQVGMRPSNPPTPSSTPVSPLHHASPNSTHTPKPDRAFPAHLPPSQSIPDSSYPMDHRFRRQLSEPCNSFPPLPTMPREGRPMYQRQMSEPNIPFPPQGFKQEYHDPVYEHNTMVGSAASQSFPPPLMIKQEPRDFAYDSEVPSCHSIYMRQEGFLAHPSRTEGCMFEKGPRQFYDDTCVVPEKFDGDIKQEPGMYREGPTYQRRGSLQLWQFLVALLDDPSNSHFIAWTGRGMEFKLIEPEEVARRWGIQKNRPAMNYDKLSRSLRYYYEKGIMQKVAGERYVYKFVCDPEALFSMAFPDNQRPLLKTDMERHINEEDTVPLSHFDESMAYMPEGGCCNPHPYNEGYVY
ELF1, sequence (P32519 whole entry): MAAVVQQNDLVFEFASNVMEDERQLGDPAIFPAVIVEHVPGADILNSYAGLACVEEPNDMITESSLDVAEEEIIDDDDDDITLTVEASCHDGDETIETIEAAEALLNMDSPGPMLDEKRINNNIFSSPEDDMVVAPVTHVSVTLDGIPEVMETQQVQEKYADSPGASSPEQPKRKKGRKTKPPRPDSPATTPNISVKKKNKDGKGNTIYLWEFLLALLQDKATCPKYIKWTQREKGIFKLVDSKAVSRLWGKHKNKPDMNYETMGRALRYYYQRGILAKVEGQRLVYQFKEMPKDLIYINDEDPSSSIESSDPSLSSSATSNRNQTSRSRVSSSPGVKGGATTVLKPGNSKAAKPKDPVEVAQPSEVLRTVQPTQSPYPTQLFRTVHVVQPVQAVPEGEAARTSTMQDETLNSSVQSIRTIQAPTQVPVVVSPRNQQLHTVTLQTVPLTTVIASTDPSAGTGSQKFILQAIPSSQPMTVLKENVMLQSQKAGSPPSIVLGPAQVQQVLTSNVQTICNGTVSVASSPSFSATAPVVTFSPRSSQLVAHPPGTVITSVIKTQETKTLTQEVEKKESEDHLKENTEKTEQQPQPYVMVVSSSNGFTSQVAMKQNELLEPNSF
HSF1, sequence (Q00613 whole entry): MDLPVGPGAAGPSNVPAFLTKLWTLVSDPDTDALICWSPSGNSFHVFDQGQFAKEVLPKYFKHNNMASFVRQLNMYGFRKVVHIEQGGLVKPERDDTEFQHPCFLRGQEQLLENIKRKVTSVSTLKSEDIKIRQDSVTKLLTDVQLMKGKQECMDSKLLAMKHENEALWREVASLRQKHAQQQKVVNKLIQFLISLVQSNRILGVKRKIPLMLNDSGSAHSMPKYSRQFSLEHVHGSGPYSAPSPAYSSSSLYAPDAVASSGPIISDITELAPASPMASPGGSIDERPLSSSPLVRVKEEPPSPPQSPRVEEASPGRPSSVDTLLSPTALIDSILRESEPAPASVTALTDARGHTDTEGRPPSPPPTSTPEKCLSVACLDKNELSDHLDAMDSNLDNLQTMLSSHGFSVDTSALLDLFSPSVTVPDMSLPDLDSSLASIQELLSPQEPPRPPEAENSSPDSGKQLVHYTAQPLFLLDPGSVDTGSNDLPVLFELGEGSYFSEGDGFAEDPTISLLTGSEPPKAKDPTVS
CRX, sequence (O43186 whole entry): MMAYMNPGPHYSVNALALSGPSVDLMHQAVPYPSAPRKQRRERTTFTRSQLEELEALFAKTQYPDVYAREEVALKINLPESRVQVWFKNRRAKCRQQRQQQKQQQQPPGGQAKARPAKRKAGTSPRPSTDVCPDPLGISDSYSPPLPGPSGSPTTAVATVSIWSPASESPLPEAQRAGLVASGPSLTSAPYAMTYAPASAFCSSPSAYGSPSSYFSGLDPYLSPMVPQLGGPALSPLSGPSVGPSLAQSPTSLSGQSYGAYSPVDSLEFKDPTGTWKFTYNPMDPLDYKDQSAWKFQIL

As for AAGTAG, the binding signal with FLI1 is 1.12 fold enrichment (6-mer frequency, TF over GST control); with ELK1, 1.21 fold enrichment (6-mer frequency, TF over GST control); in the experiment with GABPA, 1.2 fold enrichment (6-mer frequency, TF over GST control); with ERG, 1.24 fold enrichment (6-mer frequency, TF over GST control); with ELF1, 1.15 fold enrichment (6-mer frequency, TF over GST control); with EHF, 1.23 fold enrichment (6-mer frequency, TF over GST control). The binding signal was 1.35 fold enrichment (6-mer frequency, TF over GST control) in the experiment with SPI1; 1.13 fold enrichment (6-mer frequency, TF over GST control) with SPIB; 1.26 fold enrichment (6-mer frequency, TF over GST control) with ELK3; 1.21 fold enrichment (6-mer frequency, TF over GST control) with FEV; 1.25 fold enrichment (6-mer frequency, TF over GST control) with ETV5; 1.11 fold enrichment (6-mer frequency, TF over GST control) with HSF1. Moreover, the binding signal with SPIC is 1.3 fold enrichment (6-mer frequency, TF over GST control); with ELF4, 1.18 fold enrichment (6-mer frequency, TF over GST control); in the experiment with ELK4, 1.06 fold enrichment (6-mer frequency, TF over GST control); with ETV2, 1.18 fold enrichment (6-mer frequency, TF over GST control); with ELF3, 1.31 fold enrichment (6-mer frequency, TF over GST control); with CRX, 1.2 fold enrichment (6-mer frequency, TF over GST control). Moreover, the binding signal with ETV1 is 1.28 fold enrichment (6-mer frequency, TF over GST control).
